Results as given in the supplement of paper PMC10849652.
The full data set covers some 8,800 targets. This sample favours those with a hit. About 0.5% of all pairs of compound and target were hits.

These targets were tested with CCCS(=O)(=O)Nc1ccc(F)c(C(=O)c2c[nH]c3ncc(-c4ccc(Cl)cc4)cc23)c1F [vemurafenib] (assay: log2 fold change, soluble protein after heating vs DMSO (PISA); higher = thermal stabilisation; K562 lysate, 10 uM; active = over 0.2 and 3.5 SD of the protein, either way, in both replicates (recomputed)).
Summary of the method: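 Quantification was by TMTpro 16plex LC-MS/MS with equalised channel sums, applied to the supernatant after 21,000xg for 90 min. Samples were crude K562 extract at 1 mg/mL protein in PBS pH 7.4 with 1 mM MgCl2, treated with 10 μM compound for 30 min, heated for 3 min across 48°C-58°C, pooled and brought to 0.5% NP-40 at 4°C. Values are log-two fold changes in thermal stability relative to solvent controls, from duplicates.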

UniProt P07437, sequence (P07437 whole entry, looked up): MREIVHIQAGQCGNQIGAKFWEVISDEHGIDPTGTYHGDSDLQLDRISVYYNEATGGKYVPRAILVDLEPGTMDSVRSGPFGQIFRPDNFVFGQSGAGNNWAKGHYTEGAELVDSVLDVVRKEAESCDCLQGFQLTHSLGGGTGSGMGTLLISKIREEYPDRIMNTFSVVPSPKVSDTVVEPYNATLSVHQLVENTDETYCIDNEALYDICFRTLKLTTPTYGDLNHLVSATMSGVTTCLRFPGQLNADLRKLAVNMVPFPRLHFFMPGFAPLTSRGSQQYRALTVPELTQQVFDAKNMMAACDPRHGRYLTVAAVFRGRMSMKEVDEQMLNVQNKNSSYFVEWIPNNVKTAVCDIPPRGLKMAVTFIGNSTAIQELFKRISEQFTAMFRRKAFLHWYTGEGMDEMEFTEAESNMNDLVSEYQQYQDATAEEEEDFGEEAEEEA
UniProt Q96CW5, sequence (Q96CW5 whole entry, looked up): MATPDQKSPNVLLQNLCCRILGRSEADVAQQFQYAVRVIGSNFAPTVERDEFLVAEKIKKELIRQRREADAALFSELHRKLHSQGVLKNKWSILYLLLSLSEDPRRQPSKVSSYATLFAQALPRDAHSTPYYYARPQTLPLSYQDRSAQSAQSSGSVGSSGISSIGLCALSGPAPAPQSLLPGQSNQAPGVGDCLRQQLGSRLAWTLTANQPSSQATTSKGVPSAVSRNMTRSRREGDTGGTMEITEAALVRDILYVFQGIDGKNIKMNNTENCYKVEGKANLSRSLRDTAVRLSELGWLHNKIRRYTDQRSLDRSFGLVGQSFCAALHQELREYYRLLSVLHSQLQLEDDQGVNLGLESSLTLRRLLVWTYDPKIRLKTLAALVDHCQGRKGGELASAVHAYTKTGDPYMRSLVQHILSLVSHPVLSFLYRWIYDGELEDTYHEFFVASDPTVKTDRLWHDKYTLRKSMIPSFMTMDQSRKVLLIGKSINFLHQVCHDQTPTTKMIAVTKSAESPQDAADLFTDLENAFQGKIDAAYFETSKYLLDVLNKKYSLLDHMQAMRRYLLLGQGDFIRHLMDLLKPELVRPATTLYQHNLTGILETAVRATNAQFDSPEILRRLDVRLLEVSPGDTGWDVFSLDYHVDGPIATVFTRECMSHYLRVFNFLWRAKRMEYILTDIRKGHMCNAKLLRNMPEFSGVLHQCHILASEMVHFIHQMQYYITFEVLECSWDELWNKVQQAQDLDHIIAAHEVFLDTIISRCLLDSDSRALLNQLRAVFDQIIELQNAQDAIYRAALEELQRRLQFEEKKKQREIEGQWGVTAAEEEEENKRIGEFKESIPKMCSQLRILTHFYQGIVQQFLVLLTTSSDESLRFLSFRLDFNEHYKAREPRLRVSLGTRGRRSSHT
UniProt Q5R3I4, sequence (Q5R3I4 whole entry, looked up): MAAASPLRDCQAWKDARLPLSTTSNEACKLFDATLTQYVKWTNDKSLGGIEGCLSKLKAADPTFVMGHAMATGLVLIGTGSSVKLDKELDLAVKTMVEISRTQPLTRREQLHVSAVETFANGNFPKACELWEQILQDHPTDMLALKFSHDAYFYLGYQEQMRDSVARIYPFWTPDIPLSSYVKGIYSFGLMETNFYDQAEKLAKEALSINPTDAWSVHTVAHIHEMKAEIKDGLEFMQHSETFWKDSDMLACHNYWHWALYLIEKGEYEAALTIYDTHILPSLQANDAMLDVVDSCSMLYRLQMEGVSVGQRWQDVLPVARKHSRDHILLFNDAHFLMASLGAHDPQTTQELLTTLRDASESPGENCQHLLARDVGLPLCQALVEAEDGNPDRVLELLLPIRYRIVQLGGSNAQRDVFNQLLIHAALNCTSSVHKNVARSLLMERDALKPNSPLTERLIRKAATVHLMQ
UniProt Q9UKI8, sequence (Q9UKI8 whole entry, looked up): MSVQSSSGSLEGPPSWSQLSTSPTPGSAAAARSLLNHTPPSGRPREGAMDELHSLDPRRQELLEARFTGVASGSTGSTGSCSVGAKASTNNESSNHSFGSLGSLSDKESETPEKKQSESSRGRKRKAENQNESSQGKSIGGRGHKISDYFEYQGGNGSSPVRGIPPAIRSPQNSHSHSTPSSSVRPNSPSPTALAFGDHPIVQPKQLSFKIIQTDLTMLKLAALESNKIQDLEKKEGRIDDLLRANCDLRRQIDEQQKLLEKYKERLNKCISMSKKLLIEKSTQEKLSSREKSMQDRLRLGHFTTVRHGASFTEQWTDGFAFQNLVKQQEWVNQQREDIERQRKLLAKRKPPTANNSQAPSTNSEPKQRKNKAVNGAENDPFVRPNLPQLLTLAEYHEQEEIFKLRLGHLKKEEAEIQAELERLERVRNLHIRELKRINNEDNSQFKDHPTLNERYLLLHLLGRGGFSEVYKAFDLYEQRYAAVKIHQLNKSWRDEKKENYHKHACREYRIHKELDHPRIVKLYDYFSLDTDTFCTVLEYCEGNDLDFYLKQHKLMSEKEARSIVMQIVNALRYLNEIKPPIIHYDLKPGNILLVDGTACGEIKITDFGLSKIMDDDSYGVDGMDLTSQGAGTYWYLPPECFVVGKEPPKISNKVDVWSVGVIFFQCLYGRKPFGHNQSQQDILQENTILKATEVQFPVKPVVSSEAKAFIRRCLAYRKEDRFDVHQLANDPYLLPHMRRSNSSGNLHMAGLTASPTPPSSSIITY
UniProt Q5TEJ8, sequence (Q5TEJ8 whole entry, looked up): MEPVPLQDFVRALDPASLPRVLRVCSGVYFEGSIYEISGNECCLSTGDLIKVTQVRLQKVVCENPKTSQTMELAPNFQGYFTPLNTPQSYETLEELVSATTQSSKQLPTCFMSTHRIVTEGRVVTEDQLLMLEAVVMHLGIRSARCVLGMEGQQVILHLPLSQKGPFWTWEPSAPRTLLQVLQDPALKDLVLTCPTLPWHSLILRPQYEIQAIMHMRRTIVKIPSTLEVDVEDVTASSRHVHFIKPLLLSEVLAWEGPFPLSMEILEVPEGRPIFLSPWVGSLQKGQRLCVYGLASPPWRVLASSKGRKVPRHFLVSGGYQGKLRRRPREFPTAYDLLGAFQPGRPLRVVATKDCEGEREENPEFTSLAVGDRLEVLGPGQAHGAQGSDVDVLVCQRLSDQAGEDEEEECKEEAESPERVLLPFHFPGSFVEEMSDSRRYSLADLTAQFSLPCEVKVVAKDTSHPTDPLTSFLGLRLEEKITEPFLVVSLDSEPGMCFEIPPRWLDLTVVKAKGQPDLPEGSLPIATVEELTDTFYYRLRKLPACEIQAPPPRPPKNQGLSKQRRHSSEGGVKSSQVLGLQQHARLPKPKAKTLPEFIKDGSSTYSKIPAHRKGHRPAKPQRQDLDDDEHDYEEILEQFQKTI
UniProt Q5TAX3, sequence (Q5TAX3 whole entry, looked up): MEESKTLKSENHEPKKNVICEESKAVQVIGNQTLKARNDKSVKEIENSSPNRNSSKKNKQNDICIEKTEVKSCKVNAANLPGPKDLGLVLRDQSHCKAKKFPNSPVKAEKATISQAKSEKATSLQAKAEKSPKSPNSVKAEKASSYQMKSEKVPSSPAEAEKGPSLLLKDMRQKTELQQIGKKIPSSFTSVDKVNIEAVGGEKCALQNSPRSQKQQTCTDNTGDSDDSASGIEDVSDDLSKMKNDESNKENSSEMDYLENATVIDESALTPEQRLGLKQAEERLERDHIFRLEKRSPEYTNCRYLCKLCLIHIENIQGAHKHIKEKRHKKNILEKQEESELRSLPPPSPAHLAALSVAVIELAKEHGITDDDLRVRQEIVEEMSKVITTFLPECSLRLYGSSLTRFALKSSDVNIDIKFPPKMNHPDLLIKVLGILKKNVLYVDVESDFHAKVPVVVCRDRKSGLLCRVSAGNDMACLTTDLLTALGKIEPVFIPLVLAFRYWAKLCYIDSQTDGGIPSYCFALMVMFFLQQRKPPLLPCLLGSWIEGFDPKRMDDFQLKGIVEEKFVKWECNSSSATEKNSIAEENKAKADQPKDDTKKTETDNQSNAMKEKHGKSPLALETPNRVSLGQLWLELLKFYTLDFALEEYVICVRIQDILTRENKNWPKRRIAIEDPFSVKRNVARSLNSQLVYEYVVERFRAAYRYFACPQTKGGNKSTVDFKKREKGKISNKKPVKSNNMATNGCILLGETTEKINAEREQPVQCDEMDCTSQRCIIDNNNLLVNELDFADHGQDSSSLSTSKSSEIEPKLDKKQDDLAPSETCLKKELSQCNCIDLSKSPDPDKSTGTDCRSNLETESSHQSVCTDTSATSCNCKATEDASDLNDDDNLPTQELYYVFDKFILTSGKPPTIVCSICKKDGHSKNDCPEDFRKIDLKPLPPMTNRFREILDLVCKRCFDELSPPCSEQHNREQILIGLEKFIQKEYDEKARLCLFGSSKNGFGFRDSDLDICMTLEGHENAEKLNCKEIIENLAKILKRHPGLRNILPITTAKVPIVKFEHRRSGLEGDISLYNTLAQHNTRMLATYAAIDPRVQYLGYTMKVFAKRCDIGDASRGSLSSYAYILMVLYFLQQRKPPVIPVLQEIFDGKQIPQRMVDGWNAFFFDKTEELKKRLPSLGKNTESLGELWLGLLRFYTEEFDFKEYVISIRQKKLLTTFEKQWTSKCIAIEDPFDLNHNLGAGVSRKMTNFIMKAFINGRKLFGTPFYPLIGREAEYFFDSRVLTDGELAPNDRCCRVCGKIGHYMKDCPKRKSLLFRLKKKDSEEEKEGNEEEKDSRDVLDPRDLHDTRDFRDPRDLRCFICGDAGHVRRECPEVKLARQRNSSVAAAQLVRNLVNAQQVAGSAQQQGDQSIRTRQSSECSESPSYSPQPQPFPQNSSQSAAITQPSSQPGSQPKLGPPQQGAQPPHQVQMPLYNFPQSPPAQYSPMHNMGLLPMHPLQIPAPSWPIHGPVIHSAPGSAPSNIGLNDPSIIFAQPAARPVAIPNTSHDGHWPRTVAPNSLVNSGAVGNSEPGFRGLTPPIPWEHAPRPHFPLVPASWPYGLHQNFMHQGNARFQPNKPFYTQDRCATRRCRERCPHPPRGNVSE

log2 fold change, inactive:
TPP2 (UniProt Q5VZU9) 0.003, TUBGCP3 (UniProt Q96CW5) -0.013, TEX30 (UniProt Q5JUR7) 0.008, TPM1 isoform 4 (UniProt P09493) -0.049, TRAPPC9 isoform 2 (UniProt Q96Q05) 0.053, TUT4 (UniProt Q5TAX3) 0.091, TRIM33 (UniProt H0Y612) 0.012, TECR (UniProt Q9NZ01) -0.003, TP53RK (UniProt Q96S44) -0.018, THEMIS2 (UniProt Q5TEJ8) -0.004, TTC38 (UniProt Q5R3I4) 0.035, TPM4 (UniProt P67936) -0.025, TMOD1 (UniProt P28289) -0.015, TOX4 (UniProt O94842) -0.019, TMEM199 (UniProt Q8N511) 0, UBE4A isoform 2 (UniProt Q14139) -0.008, TMEM87B (UniProt Q96K49) -0.004, TMPO (UniProt P42167) 0.063, TTI2 (UniProt Q6NXR4) -0.009, TUBB3 (UniProt Q13509) -0.004, TUBB (UniProt P07437) 0.018, TLK1 isoform 2 (UniProt Q9UKI8) 0.001, TRA2A (UniProt Q13595) -0.197
